Experimental data taken from PubChem BioAssay (NCI).
This is part of a sample that, as a whole, favours compounds with a hit. Of some 83,000 tested, about 20% had one in any assay.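 Cell lines were cultured in 96-well plates, exposed to a single compound concentration, and assessed for percent growth 48 hours later.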 Calls of active or inactive are those of the source. Rule for the calls: active = growth percent below 10; inactive = the rest.

Tests used:
Test in all cases: NCI-60 one-dose screen, 48 h (100 = growth as untreated, 0 = no growth, -100 = all killed)
SK-MEL-2 melanoma = conditions: 10 µM unless noted
EKVX NSCLC = conditions: 10 µM unless noted
SN12C renal = conditions: 10 µM unless noted
UO-31 renal = conditions: 10 µM unless noted
TK-10 renal = conditions: 10 µM unless noted
ACHN renal = conditions: 10 µM unless noted
CAKI-1 renal = conditions: 10 µM unless noted
A498 renal = conditions: 10 µM
HL-60(TB) leukemia = conditions: 10 µM unless noted
CCRF-CEM leukemia = conditions: 10 µM unless noted
MOLT-4 leukemia = conditions: 10 µM unless noted
SR leukemia = conditions: 10 µM unless noted
RPMI-8226 leukemia = conditions: 10 µM unless noted
OVCAR-8 ovarian = conditions: 10 µM unless noted
OVCAR-5 ovarian = conditions: 10 µM unless noted
OVCAR-4 ovarian = conditions: 10 µM unless noted
SK-OV-3 ovarian = conditions: 10 µM unless noted
IGROV1 ovarian = conditions: 10 µM unless noted
OVCAR-3 ovarian = conditions: 10 µM unless noted
HS 578T breast = conditions: 10 µM unless noted

Measured: growth

Clc1cccc(NCOOC2(OOCNc3cccc(Cl)c3)CCCCC2)c1
active: UO-31 renal -73.7% | SR leukemia -41.4% | IGROV1 ovarian -33.2%
inactive: SK-MEL-2 melanoma 80.8% | EKVX NSCLC 55.1% | SN12C renal 91.9% | TK-10 renal 86.3% | ACHN renal 38.8% | CAKI-1 renal 12.3% | A498 renal 61% | HL-60(TB) leukemia 39.1% | CCRF-CEM leukemia 36.7% | MOLT-4 leukemia 72.4% | RPMI-8226 leukemia 53.1% | OVCAR-8 ovarian 30.3% | OVCAR-5 ovarian 82.5% | OVCAR-4 ovarian 107% | SK-OV-3 ovarian 94.7% | OVCAR-3 ovarian 79.7% | HS 578T breast 98.4%

COc1ccc(N(CC(=O)NCCC[Te]c2ccccc2)C(=O)CNC(=O)OC(C)(C)C)cc1
inactive: SK-MEL-2 melanoma 80% | SN12C renal 18.7% | TK-10 renal 76.1% | ACHN renal 83.9% | CAKI-1 renal 70.4% | CCRF-CEM leukemia 14% | MOLT-4 leukemia 12.1% | SR leukemia 12.7% | RPMI-8226 leukemia 13% | OVCAR-5 ovarian 22% | OVCAR-4 ovarian 118% | OVCAR-3 ovarian 103% | HS 578T breast 11.7%
active: EKVX NSCLC -5.01% | UO-31 renal -3.8% | A498 renal -16% | HL-60(TB) leukemia 3.6% | OVCAR-8 ovarian 9.87% | SK-OV-3 ovarian -7.96% | IGROV1 ovarian 4.89%

O=P1(NCCCl)OCCCN1CCCl (stereo not drawn)
inactive: SK-MEL-2 melanoma 99.6% | EKVX NSCLC 105% | SN12C renal 101% | UO-31 renal 87.5% | TK-10 renal 97.7% | ACHN renal 98.8% | CAKI-1 renal 99% | A498 renal 108% | HL-60(TB) leukemia 100% | CCRF-CEM leukemia 99.1% | MOLT-4 leukemia 101% | SR leukemia 91.2% | RPMI-8226 leukemia 105% | OVCAR-8 ovarian 114% | OVCAR-5 ovarian 106% | OVCAR-4 ovarian 112% | SK-OV-3 ovarian 100% | IGROV1 ovarian 111% | OVCAR-3 ovarian 107% | HS 578T breast 92.7%

CC[C@H](C)[C@H](NC(=O)[C@H]1CCCCN1C)C(=O)N(C)[C@H](C[C@@H](OC(C)=O)c1nc(C(=O)N[C@@H](Cc2ccccc2)C[C@H](C)C(=O)OC)cs1)C(C)C
active: A498 renal 7.53% | HL-60(TB) leukemia -38.6% | CCRF-CEM leukemia 4.02% | MOLT-4 leukemia 4.63% | SR leukemia -7.13% | OVCAR-3 ovarian -0.916%
inactive: SK-MEL-2 melanoma 42.8% | EKVX NSCLC 36.7% | SN12C renal 37.2% | UO-31 renal 40.3% | TK-10 renal 18.1% | ACHN renal 13.6% | CAKI-1 renal 32.2% | RPMI-8226 leukemia 27.5% | OVCAR-8 ovarian 16.4% | OVCAR-5 ovarian 58.1% | OVCAR-4 ovarian 51.5% | SK-OV-3 ovarian 41% | IGROV1 ovarian 25.9% | HS 578T breast 33.8%

CSc1nc(Cl)cc(N2CC2)n1
inactive: SK-MEL-2 melanoma 120% | EKVX NSCLC 106% | SN12C renal 104% | UO-31 renal 114% | TK-10 renal 107% | ACHN renal 109% | CAKI-1 renal 98.3% | A498 renal 122% | HL-60(TB) leukemia 96.6% | CCRF-CEM leukemia 77.6% | MOLT-4 leukemia 108% | SR leukemia 109% | RPMI-8226 leukemia 73.8% | OVCAR-8 ovarian 101% | OVCAR-5 ovarian 111% | OVCAR-4 ovarian 114% | SK-OV-3 ovarian 115% | IGROV1 ovarian 123% | OVCAR-3 ovarian 117% | HS 578T breast 110%

Nc1nnnc2nc[nH]c12
active: SK-MEL-2 melanoma -16.8% | EKVX NSCLC 8.89% | UO-31 renal 3.57% | ACHN renal 2.18% | CAKI-1 renal -11.1% | HL-60(TB) leukemia -4.59% | CCRF-CEM leukemia 0.72% | MOLT-4 leukemia 8.9% | SR leukemia 5.26% | RPMI-8226 leukemia -11.4% | OVCAR-5 ovarian -3.28% | SK-OV-3 ovarian -1.85% | IGROV1 ovarian 8.3% | HS 578T breast 8.71%
inactive: SN12C renal 10.9% | TK-10 renal 33.3% | A498 renal 12.7% | OVCAR-8 ovarian 11.5% | OVCAR-4 ovarian 27.4%

C=CC[PH+](c1ccccc1)c1ccccc1.C=CC[PH+](c1ccccc1)c1ccccc1.[Cl][Pt][Cl]
inactive: SK-MEL-2 melanoma 71.1% | EKVX NSCLC 50.8% | SN12C renal 30.6% | UO-31 renal 31.5% | TK-10 renal 73.7% | ACHN renal 35.9% | CAKI-1 renal 77.9% | A498 renal 99% | OVCAR-8 ovarian 20% | OVCAR-5 ovarian 96.1% | OVCAR-4 ovarian 39.7% | SK-OV-3 ovarian 99.1% | HS 578T breast 55.8%
active: HL-60(TB) leukemia -19.4% | CCRF-CEM leukemia 3.7% | MOLT-4 leukemia 7.63% | SR leukemia 1.56% | RPMI-8226 leukemia -12.1% | IGROV1 ovarian -17.4% | OVCAR-3 ovarian -9.31%

CC[C@]12C=CCN3CC[C@@]4(c5ccc(OC)cc5N(C)[C@H]4[C@@](O)(C(=O)OC)[C@@H]1OC(=O)CCCC[P+](c1ccccc1)(c1ccccc1)c1ccccc1)[C@@H]32
active: SK-MEL-2 melanoma -41.6% | SN12C renal 4.56% | HL-60(TB) leukemia -63.5% | MOLT-4 leukemia 5.66% | OVCAR-4 ovarian 5.22% | SK-OV-3 ovarian -2.96% | IGROV1 ovarian -36.4% | OVCAR-3 ovarian -0.293% | HS 578T breast 9.79%
inactive: EKVX NSCLC 56.1% | UO-31 renal 81.9% | TK-10 renal 48.6% | ACHN renal 93.1% | CAKI-1 renal 85.9% | A498 renal 52.2% | CCRF-CEM leukemia 15.6% | SR leukemia 17.9% | RPMI-8226 leukemia 15.4% | OVCAR-8 ovarian 18.6% | OVCAR-5 ovarian 23.8%

CC(=O)O[C@H]1C(=O)[C@@]2(C)[C@H]([C@H](OC(=O)c3ccccc3)[C@]3(O)C[C@H](OC(=O)[C@H](OC(=O)OC[C@H]4COC(C)(C)O4)[C@@H](NC(=O)c4ccccc4)c4ccccc4)C(C)=C1C3(C)C)[C@]1(OC(C)=O)CO[C@@H]1C[C@@H]2O
inactive: SK-MEL-2 melanoma 14.3% | EKVX NSCLC 27.1% | SN12C renal 22.5% | UO-31 renal 33.8% | TK-10 renal 25.6% | ACHN renal 34.5% | CAKI-1 renal 20.7% | A498 renal 21.1% | CCRF-CEM leukemia 17% | MOLT-4 leukemia 11.7% | SR leukemia 17.9% | OVCAR-8 ovarian 15.9% | OVCAR-4 ovarian 55.6% | SK-OV-3 ovarian 22.2% | IGROV1 ovarian 18.8%
active: HL-60(TB) leukemia 3.13% | RPMI-8226 leukemia 6.27% | OVCAR-5 ovarian 6.17% | OVCAR-3 ovarian 6.13% | HS 578T breast 3.36%

CC[C@H](C)[C@H](NC(=O)[C@H]1CCCCN1C)C(=O)N(C)[C@H](C[C@@H](OC(C)=O)c1cccc(C(=O)N[C@@H](Cc2ccccc2)C[C@H](C)C(=O)O)n1)C(C)C
inactive: SK-MEL-2 melanoma 36.3% | EKVX NSCLC 59.6% | SN12C renal 28.1% | UO-31 renal 44.7% | TK-10 renal 29% | ACHN renal 32.3% | CAKI-1 renal 13.7% | CCRF-CEM leukemia 16.8% | MOLT-4 leukemia 17.8% | SR leukemia 18% | RPMI-8226 leukemia 22.7% | OVCAR-8 ovarian 17.7% | OVCAR-5 ovarian 52% | OVCAR-4 ovarian 34.7% | IGROV1 ovarian 25.7% | HS 578T breast 28.1%
active: A498 renal -2.46% | HL-60(TB) leukemia -40% | SK-OV-3 ovarian 8.71% | OVCAR-3 ovarian -27.7%

COc1ccc(C/C(C)=C(\c2ccc(OCCN3CCOCC3)cc2)c2ccc(OC(=O)Cc3ccccc3)cc2)cc1
inactive: EKVX NSCLC 17.9%
active: SK-MEL-2 melanoma -80.6% | SN12C renal -73.7% | UO-31 renal -84.6% | TK-10 renal -46.1% | ACHN renal -3.31% | CAKI-1 renal 7.71% | A498 renal -90.5% | HL-60(TB) leukemia -59.3% | CCRF-CEM leukemia -13.7% | MOLT-4 leukemia -14.5% | SR leukemia -38.2% | RPMI-8226 leukemia -42.4% | OVCAR-8 ovarian -1.48% | OVCAR-5 ovarian 3.16% | OVCAR-4 ovarian 4% | SK-OV-3 ovarian 0.737% | IGROV1 ovarian 1.9% | OVCAR-3 ovarian -93.4% | HS 578T breast -42.1%

COc1cc(/C=C/[N+](=O)[O-])c([N+](=O)[O-])cc1OC
inactive: EKVX NSCLC 65.9% | SN12C renal 22% | A498 renal 109% | SR leukemia 12.6% | OVCAR-8 ovarian 17% | SK-OV-3 ovarian 103% | HS 578T breast 11.8%
active: SK-MEL-2 melanoma -6.72% | UO-31 renal -49.5% | TK-10 renal -18.3% | ACHN renal -46.4% | CAKI-1 renal -50% | HL-60(TB) leukemia -7.54% | CCRF-CEM leukemia 5.8% | MOLT-4 leukemia 7.83% | RPMI-8226 leukemia 4.37% | OVCAR-5 ovarian -3.45% | OVCAR-4 ovarian 6.43% | IGROV1 ovarian -15.6% | OVCAR-3 ovarian -91.7%

C=CCc1cc2c(cc1OCC)OCO2
inactive: SK-MEL-2 melanoma 104% | EKVX NSCLC 91.1% | SN12C renal 98.8% | UO-31 renal 95.4% | TK-10 renal 92% | ACHN renal 111% | CAKI-1 renal 102% | A498 renal 91.3% | HL-60(TB) leukemia 98.1% | CCRF-CEM leukemia 106% | MOLT-4 leukemia 113% | SR leukemia 126% | RPMI-8226 leukemia 112% | OVCAR-8 ovarian 103% | OVCAR-5 ovarian 95.7% | OVCAR-4 ovarian 108% | SK-OV-3 ovarian 80.3% | IGROV1 ovarian 121% | OVCAR-3 ovarian 107% | HS 578T breast 93.2%

C/C(Cc1ccc(Cl)cc1)=C(\c1ccc(OCCN2CCOCC2)cc1)c1ccc(OC(=O)Cc2ccccc2)cc1
inactive: SK-MEL-2 melanoma 84.9% | EKVX NSCLC 93.3% | SN12C renal 93.8% | UO-31 renal 67.5% | TK-10 renal 86.7% | ACHN renal 104% | CAKI-1 renal 71.6% | A498 renal 98.6% | HL-60(TB) leukemia 100% | CCRF-CEM leukemia 98.9% | MOLT-4 leukemia 94.8% | SR leukemia 87.1% | RPMI-8226 leukemia 84% | OVCAR-8 ovarian 92% | OVCAR-5 ovarian 91.1% | OVCAR-4 ovarian 101% | SK-OV-3 ovarian 109% | IGROV1 ovarian 86.4% | OVCAR-3 ovarian 101% | HS 578T breast 99.1%

C/C(=C\c1ccn(-c2ccc(N)cc2)n1)[C@@H]1C[C@@H]2O[C@]2(C)CCC[C@H](C)[C@H](O)[C@@H](C)C(=O)C(C)(C)[C@@H](O)CC(=O)O1
active: A498 renal -0.818% | HL-60(TB) leukemia 5.9% | OVCAR-3 ovarian 2%
inactive: SK-MEL-2 melanoma 35.8% | EKVX NSCLC 54.7% | SN12C renal 39.6% | UO-31 renal 38.5% | TK-10 renal 54.6% | ACHN renal 45.7% | CAKI-1 renal 43.2% | CCRF-CEM leukemia 16.8% | MOLT-4 leukemia 13.3% | SR leukemia 19% | OVCAR-8 ovarian 29.5% | OVCAR-5 ovarian 32.9% | OVCAR-4 ovarian 67.4% | SK-OV-3 ovarian 45.1% | IGROV1 ovarian 40.3% | HS 578T breast 17.8%
